# Measurements from ChEMBL document CHEMBL5308504, “Tm Shift (DSF) assay results for EUbOPEN Chemogenomics Library” (2023).
# “And” between values parts separate entries of the source, which are not always exact repeats. Equal values may be shown once.
# Columns and labels:
# Settings in all cases: Compound concentration 20.0 uM, Protein concentration 2.0 uM, Result type QC Liability
# [1] = biological target: Tyrosine-protein kinase ABL1 (Homo sapiens) (UniProt P00519)
# [2] = biological target: Cyclin-dependent kinase 2 (Homo sapiens) (UniProt P24941)
# [3] = biological target: Casein kinase I isoform delta (Homo sapiens) (UniProt P48730)
# Chain of Casein kinase I isoform delta (Homo sapiens) (P48730 whole entry, looked up, canonical isoform): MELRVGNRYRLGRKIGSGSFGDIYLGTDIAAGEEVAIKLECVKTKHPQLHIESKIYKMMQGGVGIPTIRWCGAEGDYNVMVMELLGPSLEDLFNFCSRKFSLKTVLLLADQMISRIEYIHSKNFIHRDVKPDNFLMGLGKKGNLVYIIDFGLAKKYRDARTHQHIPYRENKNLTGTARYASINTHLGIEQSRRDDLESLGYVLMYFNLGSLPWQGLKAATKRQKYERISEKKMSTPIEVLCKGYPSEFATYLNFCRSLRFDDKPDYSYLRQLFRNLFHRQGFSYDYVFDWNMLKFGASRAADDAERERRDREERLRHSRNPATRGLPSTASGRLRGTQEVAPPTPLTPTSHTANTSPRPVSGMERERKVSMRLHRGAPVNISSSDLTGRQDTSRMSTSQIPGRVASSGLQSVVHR
# [4] = biological target: Glycogen synthase kinase-3 beta (Homo sapiens) (UniProt P49841)
# Chain of Glycogen synthase kinase-3 beta (Homo sapiens) (P49841 whole entry, looked up): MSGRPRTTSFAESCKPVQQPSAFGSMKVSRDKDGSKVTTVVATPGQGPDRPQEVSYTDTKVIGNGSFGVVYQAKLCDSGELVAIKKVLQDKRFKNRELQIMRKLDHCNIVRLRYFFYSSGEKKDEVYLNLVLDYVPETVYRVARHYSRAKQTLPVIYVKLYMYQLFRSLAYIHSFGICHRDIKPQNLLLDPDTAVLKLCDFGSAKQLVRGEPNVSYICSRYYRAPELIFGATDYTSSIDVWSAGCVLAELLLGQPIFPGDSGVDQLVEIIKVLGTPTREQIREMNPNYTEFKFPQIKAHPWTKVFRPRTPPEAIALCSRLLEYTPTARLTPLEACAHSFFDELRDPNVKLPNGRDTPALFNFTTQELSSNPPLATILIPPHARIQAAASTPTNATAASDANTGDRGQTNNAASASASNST
# [5] = biological target: Mitogen-activated protein kinase 1 (Homo sapiens) (UniProt P28482)
# Chain of Mitogen-activated protein kinase 1 (Homo sapiens) (P28482 whole entry): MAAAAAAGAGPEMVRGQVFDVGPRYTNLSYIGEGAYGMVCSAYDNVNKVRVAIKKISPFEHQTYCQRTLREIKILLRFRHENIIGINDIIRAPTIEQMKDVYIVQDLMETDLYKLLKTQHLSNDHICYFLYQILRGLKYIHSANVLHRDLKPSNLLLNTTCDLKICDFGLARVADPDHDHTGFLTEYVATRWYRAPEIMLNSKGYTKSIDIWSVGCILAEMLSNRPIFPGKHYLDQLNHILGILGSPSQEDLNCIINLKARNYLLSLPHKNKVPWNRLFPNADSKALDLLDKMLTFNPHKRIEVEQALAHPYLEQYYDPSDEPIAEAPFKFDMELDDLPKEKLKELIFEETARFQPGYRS
# [6] = biological target: T1, Aurora kinase A (Homo sapiens) (UniProt O14965)
# T1 sequence (whole entry): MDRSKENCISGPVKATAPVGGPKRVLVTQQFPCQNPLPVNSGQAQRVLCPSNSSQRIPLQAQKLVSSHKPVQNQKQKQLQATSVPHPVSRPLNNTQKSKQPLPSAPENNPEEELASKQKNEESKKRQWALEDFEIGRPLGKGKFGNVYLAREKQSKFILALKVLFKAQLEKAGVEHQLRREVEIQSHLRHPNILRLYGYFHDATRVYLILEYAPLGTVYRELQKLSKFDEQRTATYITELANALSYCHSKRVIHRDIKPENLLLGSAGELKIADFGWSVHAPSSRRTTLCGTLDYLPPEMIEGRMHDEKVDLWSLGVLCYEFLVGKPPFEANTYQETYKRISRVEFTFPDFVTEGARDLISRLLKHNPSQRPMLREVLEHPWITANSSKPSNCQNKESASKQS
# Chain of Tyrosine-protein kinase ABL1 (Homo sapiens) (P00519 whole entry): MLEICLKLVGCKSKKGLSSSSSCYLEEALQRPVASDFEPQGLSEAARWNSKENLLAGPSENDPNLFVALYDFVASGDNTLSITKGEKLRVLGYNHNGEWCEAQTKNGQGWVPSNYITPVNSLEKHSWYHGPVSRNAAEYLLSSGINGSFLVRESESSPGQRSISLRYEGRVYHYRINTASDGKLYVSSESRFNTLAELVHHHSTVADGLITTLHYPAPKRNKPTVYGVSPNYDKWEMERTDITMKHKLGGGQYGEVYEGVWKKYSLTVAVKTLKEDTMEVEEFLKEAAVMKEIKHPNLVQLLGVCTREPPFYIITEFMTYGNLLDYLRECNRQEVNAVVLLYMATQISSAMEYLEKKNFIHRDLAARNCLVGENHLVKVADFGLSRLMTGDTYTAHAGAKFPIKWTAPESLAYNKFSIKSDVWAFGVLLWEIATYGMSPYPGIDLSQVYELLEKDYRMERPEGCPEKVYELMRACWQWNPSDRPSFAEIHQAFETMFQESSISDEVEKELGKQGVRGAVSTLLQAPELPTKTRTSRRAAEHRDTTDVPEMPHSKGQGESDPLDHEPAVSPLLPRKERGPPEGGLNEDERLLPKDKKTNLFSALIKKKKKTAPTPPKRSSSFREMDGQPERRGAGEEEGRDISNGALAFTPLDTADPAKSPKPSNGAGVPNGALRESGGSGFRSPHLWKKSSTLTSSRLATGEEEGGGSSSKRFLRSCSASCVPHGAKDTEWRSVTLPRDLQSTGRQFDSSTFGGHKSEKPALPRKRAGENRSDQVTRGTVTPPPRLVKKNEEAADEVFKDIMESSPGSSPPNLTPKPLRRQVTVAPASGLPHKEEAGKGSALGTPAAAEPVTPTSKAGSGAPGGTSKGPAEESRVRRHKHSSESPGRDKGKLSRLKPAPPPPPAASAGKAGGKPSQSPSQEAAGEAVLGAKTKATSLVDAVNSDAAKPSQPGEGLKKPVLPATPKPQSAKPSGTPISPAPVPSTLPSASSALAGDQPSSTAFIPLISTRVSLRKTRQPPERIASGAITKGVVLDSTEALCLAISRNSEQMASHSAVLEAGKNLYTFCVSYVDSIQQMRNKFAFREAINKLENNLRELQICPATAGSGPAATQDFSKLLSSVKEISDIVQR
SMILES,ΔTm [1],ΔTm [2],ΔTm [3],ΔTm [4],ΔTm [5],ΔTm [6]
Fc1ccc(Cl)cc1-c1nc(Nc2ccncc2)c2nccnc2n1,0.4 °C,1.19 °C,2.24 °C,0.58 °C,0.56 °C,-0.16 °C
N#Cc1ccc(C#CC[C@@H](C#N)NC(=O)[C@H]2CCCCN2)cc1F,-0.48 °C,-0.17 °C,0.45 °C,-0.17 °C,-0.62 °C,-0.01 °C
CCN1C(=O)/C(=C(\NC2CCN(C)CC2)c2ccc3c(c2)OCO3)c2cc(C(C)=O)ccc21,0.4 °C,0.54 °C,1.8 °C,0.62 °C,0.05 °C,0.02 °C
CCc1ccc(-c2ncn(CC3(F)CCN(C)CC3)c2-c2ccnc3[nH]ccc23)nc1,0.05 °C,0.87 °C,0.57 °C,-0.72 °C,0.39 °C,-1.06 °C
O=C(O)c1ccc(OCCCc2ccc(OCCCCOC3CCCCC3)cc2)c(C(=O)NC2CCCC(C(=O)O)C2)c1 (stereo not drawn),-0.97 °C,-0.34 °C,0.18 °C,-0.84 °C,-0.39 °C,-1.1 °C
CCOC(=O)/N=C(\N)c1ccc(OCc2cccc(COc3ccc(C(C)(C)c4ccc(OC(=O)OCC)cc4)cc3)c2)cc1,0.03 °C,-3.47 °C,-11.2 °C,-4.21 °C,-11.6 °C,-7.28 °C
N#Cc1c(SCc2csc(-c3ccc(Cl)cc3)n2)nc(N2CCCC2)c(C#N)c1-c1ccc(OCCO)cc1,-0.51 °C,0.34 °C,-2.01 °C,0 °C,4.1 °C,-0.18 °C
Cc1c(NC(=O)COc2ccc(Cl)cc2C(=O)c2cc(F)cc(C(F)(F)F)c2)ccc(C(=O)O)c1F,-0.06 °C and 0.75 °C,0.5 °C and 0.58 °C,0.18 °C and 0.09 °C,1.73 °C and 2.32 °C,0.12 °C and 0.93 °C,-0.24 °C and -1.26 °C
CCc1ccc(N(CC(C)C)S(=O)(=O)c2ccc(OCC3CCOCC3)c(CO)c2)cc1,-3.79 °C,0.33 °C,0.71 °C,0 °C,0.2 °C,-8.48 °C
CS(=O)(=O)CCNCc1ccc(-c2ccc3ncnc(Nc4ccc(OCc5cccc(F)c5)c(Cl)c4)c3c2)o1,0.09 °C,0.9 °C,0.12 °C,-0.86 °C,0.56 °C,-0.38 °C
C[S+]([O-])c1ccc(-c2nc(-c3cccc(I)c3)c(-c3ccncc3)[nH]2)cc1 (stereo not drawn),0.33 °C,-0.2 °C,2.61 °C,5.08 °C,-1.08 °C,-1.53 °C
O=C(O)C[C@H]1CCn2c1c(Sc1ccc(Cl)cc1)c1ccc(F)cc12,-1 °C,-1.1 °C,-0.47 °C,0 °C,-0.38 °C,-0.18 °C
O=C(O)c1ccc(CN2C[C@@H]3C[C@H]2CN3Cc2ccc(Oc3ccc(-c4ncco4)cc3)cc2)cc1,0.42 °C,0.83 °C,0.25 °C,-0.14 °C,0.14 °C,-0.18 °C
Cn1cc(-c2ccc(-c3cncc(Cl)c3N3CCC4(CCNC4=O)CC3)cc2)cn1,-0.07 °C,-0.46 °C,-0.23 °C,6.99 °C,0.45 °C,1.26 °C
COCCN(C)c1ccc(NC(=O)/C=C(\C)c2ccc3ccccc3c2)c(C(=O)O)c1,-1.57 °C,1.03 °C,1.4 °C,2.78 °C,-0.17 °C,1.7 °C
O=C(O)Cc1ccc(CCNS(=O)(=O)c2ccc(Cl)cc2)cc1,0.25 °C,0.43 °C,0.01 °C,0.95 °C,-0.52 °C,-0.24 °C
Cc1cc(OCCC(C)(C)O)cc(C)c1-c1ccc(F)c2c1CC[C@H]2Oc1ccc2c(c1)OC[C@H]2CC(=O)O,-2.63 °C,-3.73 °C,-1.62 °C,-4.17 °C,-8.53 °C,-3.22 °C
COc1cc(C(N)=O)nc(-c2cccc(C#C[C@]3(O)CCN(C)C3=O)c2)c1,-0.11 °C,1.02 °C,-0.06 °C,0.79 °C,0.3 °C,1.62 °C
CNC(=O)c1cccc(-c2ccc3c(N4CCOC[C@@H]4C)nc(N4CCOC[C@@H]4C)nc3n2)c1,0.83 °C,0.33 °C,0.36 °C,0.51 °C,0 °C,0.91 °C
COc1ccc(-c2c(-c3ccccc3)oc3ncnc(O[C@H](C)CCCCC(=O)O)c23)cc1,-0.07 °C,-2.59 °C,-0.84 °C,-2 °C,-3.65 °C,5.26 °C
Nc1ncc2c(n1)-c1c([nH]c3ccc(C4CC4)cc13)CCCC2,0.19 °C,-0.43 °C,-0.06 °C,2.09 °C,0.41 °C,-0.12 °C
COCCOCn1c(S(C)(=O)=O)nc2c1c(=O)n(C)c(=O)n2C,0.21 °C,0.39 °C,-0.13 °C,-0.24 °C,-0.83 °C,0.11 °C
COc1cc(-c2cncc(-c3ccc(N4CCN(C(C)C)CC4)cc3)c2C)cc(F)c1C(=O)N1CCCC1,0.7 °C,0.41 °C,0.26 °C,-0.59 °C,0.53 °C,-0.62 °C
